From PubChem BioAssay (NCI)
About 83,000 compounds went through this panel and 20% of them were active in at least one assay; those are over-represented in the sample as a whole.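 The test compound was applied at a single concentration to cells in 96-well plates for 48 hours, and percent growth was recorded.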 Values without a mark were called inactive. Active and inactive are the calls of the source. The calls were made as follows: active = growth percent below 10; inactive = the rest.

Legend:
Assay in all cases: NCI-60 one-dose screen, 48 h (100 = growth as untreated, 0 = no growth, -100 = all killed)
Conditions in all cases: 10 µM unless noted
DU-145 prostate = system: DU-145 prostate
K-562 leukemia = system: K-562 leukemia
MALME-3M melanoma = system: MALME-3M melanoma
MDA-MB-231 breast = system: MDA-MB-231 breast
RXF 393 renal = system: RXF 393 renal
SF-268 CNS = system: SF-268 CNS
SF-295 CNS = system: SF-295 CNS
SF-539 CNS = system: SF-539 CNS
UACC-257 melanoma = system: UACC-257 melanoma
M14 melanoma = system: M14 melanoma

Row | SMILES | growth (DU-145 prostate) [%] | growth (K-562 leukemia) | growth (MALME-3M melanoma) | growth (MDA-MB-231 breast) | growth (RXF 393 renal) | growth (SF-268 CNS) | growth (SF-295 CNS) | growth (SF-539 CNS) | growth (UACC-257 melanoma) | growth (M14 melanoma)
1 | O=C(CCCCCCNC(=O)C(O)(O)C(F)(F)F)Nc1ccc(-c2ccccc2)cc1 | 12 | 9.55% (active) | 3.09% (active) | 25% | -45% (active) | -4.51% (active) | -32.1% (active) | 19.7% | 14.8% | 20.7%
2 | NS(=O)(=O)c1ccc(Nc2nc(N/N=C/C=C/c3ccccc3)nc(Nc3ccccc3)n2)cc1 | 42.5 | 27.1% | 50.7% | 47.9% | -8.45% (active) | 46% | 44.5% | 39.4% | 79.2% | 40.3%
3 | COc1ccc2[nH]cc(-c3nn4cc(-c5ccncc5)nc4s3)c2c1 | 88.8 | 28.5% | 86.3% | 82.3% | 96% | 86.9% | 62.8% | 88.3% | 109% | 82.8%
4 | CCCCCC[n+]1ccc(SCC(=O)n2ccc3ccccc32)c2ccccc21 | 94.1 | 51.7% | 91.4% | 89.5% | 113% | 101% | 82.2% | 96.3% | 100% | 89%
5 | N#Cc1c(-c2cccs2)cc(-c2cnccn2)nc1SCC(=O)N/N=C/c1cccs1 | 37.3 | 63.2% | 39.2% | 40.3% | -1.38% (active) | 53.7% | 48.8% | 9.8% (active) | 53.9% | 57.4%
6 | O=C(CSc1nc2ccccc2c(=O)n1CCc1ccccc1)Nc1ccc(S(=O)(=O)Nc2ccc(Cl)nn2)cc1 | 105 | 87.2% | 96.5% | 94.7% | 86.5% | 96.7% | 95.3% | 92.3% | 99.3% | 96.2%
7 | CCNC(=O)Oc1ccc(/C(=C(/C)c2ccc(OC)cc2)c2ccc(OCCN3CCCCCC3)cc2)cc1 | 76 | 2.3% (active) | -3.44% (active) | 46.8% | 12.3% | 64% | -20.9% (active) | 18.4% | -32.4% (active) | -73.3% (active)
8 | COC(=O)CCSC1=C(C)C(=O)c2ccccc2C1=O | 111 | 38.4% | 104% | 75.6% | 87.3% | 97.4% | 102% | 78.6% | 106% | 107%
9 | Brc1ccc2[nH]cc(-c3nn4cc(-c5nccs5)nc4s3)c2c1 | 20.8 | 13.1% | -7.45% (active) | -13.5% (active) | -46.4% (active) | 31.7% | 37.1% | 29.7% | 56.8% | 13.3%
10 | O=S(=O)(Oc1ccc(-c2cn3ccsc3n2)cc1)c1cccc(C(F)(F)F)c1 | 103 | 96.9% | 91.3% | 101% | 100% | 110% | 98.3% | 101% | 99.6% | 101%
11 | C[C@H]1OCC2(CCN(c3cnc(C(=O)Nc4cc(F)cc5cccnc45)cn3)CC2)[C@H]1N | 78.2 | 6.28% (active) | 48.1% | 31.6% | 58.4% | 72.2% | 92.2% | 68.4% | 101% | 71.2%
12 | CC1=Cc2ccccc2OC12C=Cc1ccccc1O2 (stereo not given) | 119 | 92.3% | 98.7% | 89.8% | 97.8% | 98.8% | 97.2% | 97.8% | 114% | 107%
13 | COc1cc2cc(Oc3ccc(NC(=O)Nc4ccc(F)c(C(F)(F)F)c4)cc3)c(C)nc2cc1OCCN(C)C | 106 | 3.63% (active) | 92.7% | 103% | 76.5% | 98.5% | 104% | 102% | 105% | 95.7%
